# Results: PubChem BioAssay AID651814 (National Center for Advancing Translational Sciences (NCATS), 2012)
# Among all 2,100 compounds or so, about 590 (28%) were called active. Roughly 42% stayed inconclusive and do not appear here. This is one part of the list. Values without a mark were called inactive. Calls follow the shape of the dose curve; as a rule, active = well fitted inhibition curve with a large enough effect; inconclusive = small, poorly fitted or top-dose-only effect; inactive = flat fitted curve, though single readings scatter.
# Target: DNA dC->dU-editing enzyme APOBEC-3F (Homo sapiens) (UniProt Q8IUX4)
# Experiment: qHTS for inhibitors of Vif-A3F interactions: Cherry picks; also: nearly all actives have a fitted effect of over 70% in size;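 as to max response: % of control where 0% means no effect; active compounds raise eYFP fluorescence by blocking Vif-driven A3F loss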
# Conditions: HeLa A3F-eYFP + Vif (tagged APOBEC3F with the HIV-1 protein that degrades it), eYFP fluorescence, 24 h
# Description: The recent discovery and characterization of host restriction factors, which provide a potent defense to invading retroviruses, has provided new targets for antiviral drug development. APOBEC3G (A3G) and APOBEC3F (A3F) are potent cytidine deaminases that block HIV-1 replication; HIV-1 expresses the Vif protein, which counteracts A3G and A3F by binding to them and inducing their proteasomal degradation. The Vif-A3G and Vif-A3F interactions provide two potential targets for development of small molecules which can interfere with the ability of Vif to degrade A3G or A3F. […] To identify inhibitors that can interfere with Vif mediated degradation of A3G and A3F, we have developed Hela cell lines that stably express A3G or A3F tagged with eYFP at the C-terminal end (A3G-eYFP or A3F-eYFP, respectively) and Vif. In the absence of an inhibitor, Vif induces degradation of A3G-eYFP and A3F-eYFP, and the cells are not fluorescent. In the presence of an inhibitor, it is expected that Vif will be unable to degrade A3G-eYFP and/or A3F-eYFP, resulting in an increase in yellow fluorescence. In this assay, Vif A3F was screened against the cherry picks ordered from the MLSMR. NIH Chemical Genomics Center [NCGC] NIH Molecular Libraries Probe Centers Network [MLPCN] MLPCN Grant: MH093245 Assay Submitter (PI): Vinay Pathak, National Cancer Institute
# A3F-Vif cells were harvested from T225 flask and resuspended in phenol free OPTI-MEM medium with 5% FBS. Then 5 uL of 140,000 cells/mL resuspended cells was dispensed into each well of low base Aurora COC 1,536-well plates (black walled, clear bottom) using a Multidrop Combi dispenser. After overnight culture at 37 deg C with 5% CO2, a total of 23 nL of compounds at 5 selected concentrations from the NPC or positive control (2 mM stock of MG132) in DMSO was transferred to each well of the assay plate using a pintool (Kalypsys, San Diego, CA), and the plates were further incubated at 37 deg C with 5% CO2 for 24 hours. After that, the plates were measured on Acumen Explorer (TTP Lab Tech). The fluorescence was detected by 488 nm/Ex and […].
# Potency is read from the fitted curve at half-maximal effect.
# Chain of DNA dC->dU-editing enzyme APOBEC-3F (Homo sapiens) (Q8IUX4 whole entry, looked up): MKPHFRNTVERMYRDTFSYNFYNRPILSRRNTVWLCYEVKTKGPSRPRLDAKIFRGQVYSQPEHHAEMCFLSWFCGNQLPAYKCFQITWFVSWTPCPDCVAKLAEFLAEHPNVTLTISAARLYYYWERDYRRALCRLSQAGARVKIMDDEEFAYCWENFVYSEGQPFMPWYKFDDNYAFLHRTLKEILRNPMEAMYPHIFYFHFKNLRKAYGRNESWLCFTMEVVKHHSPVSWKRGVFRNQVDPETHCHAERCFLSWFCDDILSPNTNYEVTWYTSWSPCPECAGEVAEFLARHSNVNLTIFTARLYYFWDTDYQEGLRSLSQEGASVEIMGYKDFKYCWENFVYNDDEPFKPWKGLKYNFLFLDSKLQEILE
Structure (SMILES),max response [%],Potency
CN(C)c1ccc(C=Cc2nccc3ccccc23)cc1,–,11.2 µM (active)
COc1cccc(N=C2NC(=O)/C(=C/c3cc([N+](=O)[O-])ccc3O)S2)c1,-16.1,–
CC1CC(=O)C2=C(C1)OC(N)=C(C#N)C2c1coc2ccccc2c1=O (stereo not given),-25.1,–
CCN(CC)c1ccc2cc(-c3nnc(-c4cccc(Cl)c4)o3)c(=O)oc2c1,–,0.58 µM (active)
Cn1c(N)c(-c2ccccc2)c2ccc([N+](=O)[O-])cc2c1=O,–,4.98 µM (active)
COc1ccccc1/C=N/NC(=S)Nc1cccnc1,-4.95,–
CN1CCc2c(sc3c2C(=O)NC(c2ccc(-c4ccc(Cl)cc4)o2)N3)C1 (stereo not given),-10.4,–
COc1cc(/C=C(\C#N)c2nc3ccccc3[nH]2)ccc1OCc1ccccc1F,–,18.4 µM (active)
C/C(=N\NC(=O)c1cc(-c2ccncc2)nc2ccccc12)c1ccc(N2CCOCC2)cc1,-14.9,–
Cc1cc(C)nc(NC(=S)Nc2cccc(Cl)c2Cl)c1,-10.1,–
CCOc1ccc(NC(=O)Cn2c(=O)n(Cc3ccc(C(=O)NCc4ccc(C)cc4)cc3)c(=O)c3ccccc32)cc1,–,11.6 µM (active)
Cc1ccc(-c2cc(NC=O)c3ncc(-c4cnn(C)c4)n3c2)cc1,–,7.9 µM (active)
CCN(CC)C(=O)Cn1c(=O)n(-c2ccccc2)c(=O)c2c3c(sc21)CCC3,1.37,–
CCC(C)n1c(NC(=O)c2ccccc2)c(C#N)c2nc3ccccc3nc21 (stereo not given),–,16.4 µM (active)
CCCCOc1ccc2c(c1)/C(=C(\C(Cl)=C(Cl)Cl)[N+](=O)[O-])N2,-18.3,–
CCN(C)c1ccc(/C=C/c2ccnc3ccccc23)cc1,–,13 µM (active)
Cc1nc2c3cc(F)ccc3n(Cc3ccccc3F)c2s1,–,14 µM (active)
Cc1ccc(NC(=O)c2ccc([N+](=O)[O-])s2)cc1S(=O)(=O)N1CCOCC1,-11.7,–
Cc1ccc(NC(=O)c2ccc(NCC3CCCO3)c([N+](=O)[O-])c2)cc1Cl (stereo not given),–,20.6 µM (active)
COc1ccc(NC(=O)CN2C(=O)C3(SCC(=O)N3c3ccccc3)c3ccccc32)cc1Cl (stereo not given),-11.4,–
Cc1ccc(CNC(=O)Cn2cc(C(=O)c3ccc(Cl)cc3)c(=O)c3ccc(C)nc32)cc1,-28.8,–
O=C(c1ccccn1)C1CCCN(Cc2cn[nH]c2-c2cc3ccccc3o2)C1 (stereo not given),1.54,–
CC(=O)Nc1sc(/C(C#N)=C\c2cccc(Cl)c2)nc1-c1ccc(C)cc1,–,6.51 µM (active)
CCN(CC)c1nc(C=Cc2ccc(N(C)C)cc2)c2nccnc2n1,–,1.84 µM (active)
O=C(Nc1nc2ccccc2s1)c1ccc([N+](=O)[O-])o1,-26.2,–
